# This is a sample that favours compounds with a hit; in the whole collection about 12% have one here.
# USP8 block – inhibitors of human USP8 deubiquitinase. purified USP8, Ub-rhodamine cleavage fluorescence, 30 min. inhibition, % at 20 µM. 47,000 compounds, 4.2% hits. AID 1645853, 2021
# USP30 block – inhibitors of human USP30 deubiquitinase | Ubiquitin carboxyl-terminal hydrolase 30 (Homo sapiens), Q70CQ3 | purified USP30, Ub-rhodamine cleavage fluorescence | inhibition, % at 25 µM | 47,000 compounds, 5.3% hits | AID 1645860, 2021
# Target sequence (Q70CQ3 whole entry, looked up): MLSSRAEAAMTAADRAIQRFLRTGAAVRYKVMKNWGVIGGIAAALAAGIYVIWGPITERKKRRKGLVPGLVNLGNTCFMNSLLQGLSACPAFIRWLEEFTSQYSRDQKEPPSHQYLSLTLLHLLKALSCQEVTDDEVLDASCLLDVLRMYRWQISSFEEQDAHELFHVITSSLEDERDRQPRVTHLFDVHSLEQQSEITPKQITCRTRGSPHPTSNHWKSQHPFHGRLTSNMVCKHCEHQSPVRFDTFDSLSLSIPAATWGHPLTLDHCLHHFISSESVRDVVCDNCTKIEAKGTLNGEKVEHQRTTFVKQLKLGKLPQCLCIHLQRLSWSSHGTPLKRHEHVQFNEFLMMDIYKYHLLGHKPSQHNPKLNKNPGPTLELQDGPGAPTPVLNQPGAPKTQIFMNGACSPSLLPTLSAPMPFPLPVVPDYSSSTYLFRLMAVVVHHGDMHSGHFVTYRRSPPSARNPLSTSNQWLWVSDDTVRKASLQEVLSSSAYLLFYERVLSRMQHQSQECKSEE
# USP17 inh – inhibitors of human USP17 deubiquitinase; Ubiquitin carboxyl-terminal hydrolase 17-like protein 5 (Homo sapiens), A8MUK1; purified USP17, Ub-rhodamine cleavage fluorescence, 3 h; inhibition, % at 50 µM; 47,000 compounds, 6.5% hits
# A number is an active result; n = inactive; x = not tested or not shown. Rule as the data show it: active = inhibition above about 30%; inactive = the rest.
SMILES,USP8 block,USP30 block,USP17 inh
CC(C)n1nccc1-c1cnc(CC2CCN(S(C)(=O)=O)C2)cn1 (configuration not stated),n,n,n
O=C(NCc1cccnc1)C1CCN(S(=O)(=O)c2ccc3c(c2)CCCC3)CC1,n,34.3,n
CCN1CCc2c(cccc2-n2nnc(C(=O)N3CCOCC3)c2C)C1,n,n,n
COc1ccc(Nc2nc3c(S(=O)(=O)c4ccc(C)cc4)nnn3c3ccsc23)c(OC)c1,n,67,n
O=C(Cc1ccc(-n2c(=O)c3sccc3n(Cc3ccc(F)cc3)c2=O)cc1)NCCc1ccccc1,n,x,66.9
CC1CCN(c2ncc(CN3CCN(c4ccccc4)CC3)s2)CC1,n,n,n
Cc1cccc(C(=O)N2CCc3cc(-c4nc(NC(=O)CN(C)C5CCCCC5)sc4C)ccc32)c1,n,n,n
COc1ccc(-c2ocnc2C(=O)NCc2ccc(F)cc2)cc1,n,n,n
COc1ccc(NC(=O)Cn2c(=O)n(C3CCCCC3)c(=O)c3ccccc32)cc1,n,n,n
Cc1ccc(-c2nc(-c3cccc(C(=O)N4CCOCC4)c3)no2)cc1,n,n,n
CCNC(=O)c1nn(-c2ccc(Cl)cc2)c2c(=O)n(C)cnc12,n,n,n
Cc1ccc(CNC(=O)Cn2c(=O)c3sccc3n(CC(=O)Nc3ccc(Br)cc3)c2=O)cc1,n,n,n
Cc1ccc(N(Cc2ccc(C(=O)Nc3ccc(C)c(Cl)c3)cc2)S(C)(=O)=O)cc1C,n,n,n
O=C(Nc1ccccc1)NC1CCCN(c2cc(-c3ccncc3)[nH]n2)C1 (configuration not stated),n,n,n
COc1ccc(NS(=O)(=O)c2ccc(O)c([N+](=O)[O-])c2)cc1S(=O)(=O)N1CCCCC1,n,n,n
O=C(Nc1ccc(N2CCOCC2)cc1)c1cc(-c2ccccn2)nc2ccccc12,n,n,n
CN(Cc1ccccc1)C(=O)Cn1c(=O)[nH]c2c(-c3ccccc3F)c[nH]c2c1=O,n,n,n
COc1ccccc1NC(=O)C1=C(C)Nc2ncnn2C1c1cccnc1 (configuration not stated),n,n,n
COc1ccccc1-c1nc2c3cnn(-c4ccc(C)cc4)c3ncn2n1,n,n,n
O=C(Nc1ccc(-c2cn3ccsc3n2)cc1)c1ccc(Cl)c([N+](=O)[O-])c1,97.4,82.3,n
CCC(=O)N1CC[C@@H]2Oc3ccccc3S(=O)(=O)N(CC(C)C)[C@H]2CC1,n,n,n
COc1ccccc1OCCCn1c(CN(C)C(=O)c2ccco2)nc2ccccc21,n,n,n
O=C(NCCc1cccc(F)c1)c1nc2c(s1)CCCN2C(=O)C1CC1,n,n,n
CCn1c(SCC(=O)Nc2ccc(C)c(Cl)c2)nnc1-c1ccc2c(c1)OCCO2,31.3,39.8,n
O=C(CN1CCN(c2ccccc2)CC1)c1ccc2c(c1)CCN2,n,n,n
SMILES,USP8 block,USP30 block,USP17 inh
COc1ccc(-c2c(C(=O)O)sc3c2NC(=O)CC3c2ccccc2)cc1 (configuration not stated),n,n,n
CCn1c(=O)[nH]c2c(C(=O)N3CC=C(c4ccccc4)CC3)snc2c1=O,n,n,n
CCN1CCN(S(=O)(=O)c2c(C)nn(-c3ccc(C)cc3)c2C)CC1,n,n,n
COc1ccc(NC(=O)COc2ccc(C#N)cc2)cc1OC,n,n,n
Cc1ccc(NC(=O)c2ccc(N3CCOCC3)nn2)cc1F,n,n,71
COc1ccc2[nH]c3c(NCCc4ccccc4OC)ncnc3c2c1,n,n,34
O=C(O)CNC(=O)[C@H](Cc1ccccc1)NC(=O)N1CCn2c1nc1ccccc12,n,n,n
COc1ccc(Br)c(-c2nc(CS(=O)(=O)c3ccc(F)cc3)no2)c1,n,38.4,n
Cc1ccc(C(=O)c2cn(CC(=O)Nc3ccccc3)c3ccccc3c2=O)cc1,97,35,37
Cc1ccc(NC(=O)Cn2c(=O)n(CC(=O)NCc3ccco3)c(=O)c3ccccc32)cc1C,n,45,63
Cc1c(NC(=O)/C=C/c2cccc(Cl)c2Cl)cccc1-n1cnnn1,80,43,n
O=S(=O)(NCc1cnc(C2CCCCO2)nc1)c1ccccc1F (configuration not stated),n,n,n
O=C(Cn1c(-c2ccc(F)cc2)nc2ccccc21)NC1CCCCC1,34,n,n
CC(C)NC(=O)C1CCN(c2ccc(SCC(=O)Nc3ccccc3Cl)nn2)CC1,n,34,n
CCc1noc(-c2ccc(-n3ncc(C(=O)N4CCCC(C)C4)c3C)nc2)n1 (configuration not stated),n,n,n
COc1ccc2[nH]c(=O)c(CN(C(=O)Nc3cccc(Cl)c3)C3CCCC3)cc2c1,n,n,n
CCCCc1nc2sc3c(SCC(N)=O)ncnc3c2c2c1CCC2,n,n,n
COc1cccc(CNC(=O)CSc2ncc3c(n2)-c2ccc(Cl)cc2N(C)S3(=O)=O)c1,n,n,n
O=C(NCc1ccc(F)cc1)NC1CCN(c2ccccc2)C1=O (configuration not stated),n,n,n
Cc1cc(C)nc(Nc2cc(C)nc(C3CCCN(c4ncccn4)C3)n2)n1 (configuration not stated),n,n,n

# Bioassay records deposited in PubChem by Buhrlage Lab, Dana-Farber Cancer Institute and Novartis Institutes for BioMedical Research (Cambridge, Mass).
